Measurements: PubChem BioAssay (EPA / NIEHS)
Several values for one entry are separate records, joined by “and”; a condition that tells them apart may be missing. Identical values can stand only once. Records with an inconclusive call do not appear. A structure can be active in one record and inactive in another. Activity calls are given as the source filed them. Rule for the calls: active = hit-call score of the fitted dose curve at least 0.9, where 1 is the maximum; inconclusive = response in the unintended direction; inactive = score below 0.9.

How the values were obtained:
[1] = tested on: NCBI gene 100848466; assay: NVS_NR_bPR: NovaScreen (NVS) Nuclear Receptor Binding Assay for bovine Progextron Receptor (PR) (AID 2283343);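 for AC50: actives lower bound radioligand signal below DMSO meaning displacement of the label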
Outline: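 Bovine uterine membrane preparation; radioligand displacement read by scintillation counting 18 h after dosing. Primary screen single concentration, 25 uM, in duplicate; actives followed up in concentration series. Signal loss versus DMSO baseline.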

[2] = biological target: human Constitutive Androstane Receptor (CAR), NR1I3 (gene 9970) (UniProt Q14994); assay: NVS_NR_hCAR_Antagonist: NovaScreen (NVS) Nuclear Receptor Binding Assay for human Constitutive Androstane Receptor Antagonism (CAR) (AID 2283344)
Outline: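 Cell-free TR-FRET binding read 1 h after dosing, antagonist mode; loss of signal versus DMSO baseline. Primary screen in duplicate at a single 25 uM; actives retested in concentration series.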

[3] = biological target: chimpanzee Androgen Receptor (AR), AR (gene 747460) (UniProt O97775); assay: NVS_NR_cAR: NovaScreen (NVS) Nuclear Receptor Binding Assay for chimpanzee Androgen Receptor (AR) (AID 2283346);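 note: radioligand displacement from AR measured by scintillation counting in a cell-free assay; a loss of bound radioligand signal versus DMSO counts as binding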
Outline: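 Radioligand binding to chimpanzee AR expressed in Sf9/Sf21 cells, cell-free, measured 72 h after dosing by lysate-based scintillation counting. Loss of signal vs DMSO; initial duplicate screen at 25 uM, actives retested in concentration series.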

[4] = biological target: Estrogen receptor beta (Homo sapiens) (UniProt Q92731); assay: OT_ER_ERbERb_0480: Odyssey Thera (OT) 8-hour HEK293T Protein-Complementation Assay for Estrogen Receptor-beta/-beta Homodimer (AID 2283357);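 note: active means signal gain over DMSO baseline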
Outline: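 Fluorescence intensity, nuclear for agonists and nuclear plus cytoplasmic for antagonists, was quantified by laser scanning cytometry versus vehicle after 8 h treatment. The cells were HEK293T stably carrying ER beta LBD fragment-complementation partners.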

[5] = biological target: Retinoic acid receptor alpha (Homo sapiens) (UniProt P10276); assay: NVS_NR_hRAR_Antagonist: NovaScreen (NVS) Nuclear Receptor Binding Assay for human Retinoic Acid Alpha Receptor Antagonism (RAR) (AID 2283358)
Outline: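 Cell-free TR-FRET binding assay with extracted human RARalpha in antagonist mode, read 2 h after dosing. Loss of signal was fitted relative to DMSO; the primary screen used 25 uM in duplicate, with concentration series on follow-up.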

[6] = biological target: human Peroxisome Proliferator-activated Receptor alpha (PPARa), PPARA (gene 5465) (UniProt Q07869); assay: NVS_NR_hPPARa: NovaScreen (NVS) Nuclear Receptor Binding Assay for human Peroxisome Proliferator-activated Receptor alpha (PPARa) (AID 2283359);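 note: activity means loss of TR-FRET signal versus DMSO baseline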
Outline: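 Cell-free TR-FRET binding assay with extracted PPARα protein, read 1 h after dosing. Primary screen in duplicate at 25 uM, with actives retested in concentration series. Loss of signal versus DMSO.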

[7] = biological target: Estrogen receptor (Homo sapiens) (UniProt P03372); assay: OT_ER_ERaERa_1440: Odyssey Thera (OT) 24-hour HEK293T Protein-Complementation Assay for Estrogen Receptor-alpha/-alpha Homodimer (AID 2283349);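 note: hits raise fluorescence above DMSO for agonists and antagonists alike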
Outline: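 HEK293T cells stably expressing the human ER alpha ligand-binding domain (aa 310-547) as a homodimer PCA were dosed for 24 hours. Fluorescence intensity was read by laser scanning cytometry, and gain of signal was fitted relative to DMSO vehicle.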

[8] = biological target: Estrogen receptor (Homo sapiens) (UniProt P03372); assay: OT_ER_ERaERa_0480: Odyssey Thera (OT) 8-hour HEK293T Protein-Complementation Assay for Estrogen Receptor-alpha/-alpha Homodimer (AID 2283351);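 note: rise in fluorescence from reassembled reporter fragments on ERα LBD homodimer in nucleus or whole cell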
Outline: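 The readout is complementation of fragments fused to the human ER alpha ligand-binding domain (aa 310-547), stably expressed in HEK293T cells. After 8 h of exposure, the increase in nuclear/cytoplasmic fluorescence was measured by laser scanning cytometry and fitted relative to DMSO.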

[9] = biological target: rat Mineralocorticoid Receptor (MR), Nr3c2 (gene 25672) (UniProt P22199); assay: NVS_NR_rMR: NovaScreen (NVS) Nuclear Receptor Binding Assay for rat Mineralocorticoid Receptor (MR) (AID 2283355)
Outline: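 Cell-free radioligand binding to mineralocorticoid receptor from adrenalectomized rat brain supernatant, scintillation counting after 24 h. Primary screen in duplicate at 25 uM; actives retested in concentration series. Loss of specific binding versus DMSO.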

[10] = biological target: bovine Gamma-Aminobutyric Acid Type A Receptor Agonist (GABAR Agonist), GABRA1 (gene 780973) (UniProt P08219); assay: NVS_LGIC_bGABAR_Agonist: NovaScreen (NVS) Ligand-Gated Ion Channel Assay for bovine Gamma-Aminobutyric Acid Type A Receptor Agonist (GABAR Agonist) (AID 2283338)
Outline: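 Radioligand binding to bovine cerebellar membranes in agonist format, read by filter-based scintillation counting after 1 h. Primary screen in duplicate at 25 uM, with actives followed in concentration series. Gain of signal versus DMSO.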

[11] = biological target: Estrogen receptor (Homo sapiens) (UniProt P03372); assay: NVS_NR_hER: NovaScreen (NVS) Nuclear Receptor Binding Assay for human Estrogen Receptor (ER) (AID 2283348)
Outline: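 Radioligand competitive displacement binding to estrogen receptor from MCF7 extract, cell-free; 18 h after dosing, scintillation read-out. Primary screen in duplicate at 25 uM; actives followed up in concentration series; loss of signal vs DMSO.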

[12] = biological target: Estrogen receptor (Homo sapiens) + Estrogen receptor beta (Homo sapiens) (UniProt P03372+Q92731); assay: OT_ER_ERaERb_0480: Odyssey Thera (OT) 8-hour HEK293T Protein-Complementation Assay for Estrogen Receptor-alpha/-beta Heterodimer (AID 2283352)
Outline: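 Compound added to HEK293T cells carrying split-reporter-tagged ER-alpha and ER-beta LBDs, incubated 8 hours, then imaged by laser scanning cytometer. Signal rise in nucleus, or nucleus and cytoplasm, over vehicle was fitted in the positive direction.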

[13] = biological target: Bile acid receptor (Homo sapiens) (UniProt Q96RI1); assay: NVS_NR_hFXR_Antagonist: NovaScreen (NVS) Nuclear Receptor Binding Assay for human Farnesoid X Receptor Antagonism (FXR) (AID 2283350)
Outline: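 Cell-free TR-FRET ligand-binding read-out on human FXR (NR1H4) in antagonist mode, measured 1 h after dosing. Primary screen in duplicate at 25 uM, actives retested in concentration series; signal loss scored versus DMSO.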

[14] = biological target: Androgen Receptor/SRC-1 Co-activator, AR (gene 367) (UniProt P10275); assay: OT_AR_ARSRC1_0960: Odyssey Thera (OT) 16-hour HEK293T Protein-Complementation Assay for Androgen Receptor/SRC-1 Co-activator (AID 2283353);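 note: actives raise the signal above DMSO so potency reflects increased AR and SRC-1 complex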
Outline: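 HEK293T cells stably expressing AR and SRC-1 fused to Venus YFP fragments, imaged 16 h after dosing. Nuclear/cytoplasmic fluorescence ratio at 488 nm from at least 400 cells per image; gain of signal relative to DMSO.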

[15] = biological target: Androgen Receptor/SRC-1 Co-activator, AR (gene 367) (UniProt P10275); assay: OT_AR_ARSRC1_0480: Odyssey Thera (OT) 8-hour HEK293T Protein-Complementation Assay for Androgen Receptor/SRC-1 Co-activator (AID 2283354);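 note: hits raise the complementation signal above DMSO so AC50 marks enhancers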
Outline: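 HEK293T cells stably expressing AR and SRC-1 fused to Venus YFP fragments, imaged 8 h after dosing. Complementation fluorescence scored as nuclear/cytoplasmic ratio at 488 nm in at least 400 cells per image; gain fitted versus DMSO.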

[16] = biological target: Bile acid receptor (Homo sapiens) (UniProt Q96RI1); assay: NVS_NR_hFXR_Agonist: NovaScreen (NVS) Nuclear Receptor Binding Assay for human Farnesoid X Receptor Agonism (FXR) (AID 2283347)
Outline: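 Cell-free TR-FRET binding assay with extracted human FXR protein, agonist format, read 1 h after dosing. Primary screen at 25 uM single concentration in duplicate, actives retested in concentration series; gain of signal versus DMSO.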

Measured: AC50

Chain of Androgen Receptor/SRC-1 Co-activator, AR (gene 367) (P10275 whole entry, looked up, the tested form may be a part): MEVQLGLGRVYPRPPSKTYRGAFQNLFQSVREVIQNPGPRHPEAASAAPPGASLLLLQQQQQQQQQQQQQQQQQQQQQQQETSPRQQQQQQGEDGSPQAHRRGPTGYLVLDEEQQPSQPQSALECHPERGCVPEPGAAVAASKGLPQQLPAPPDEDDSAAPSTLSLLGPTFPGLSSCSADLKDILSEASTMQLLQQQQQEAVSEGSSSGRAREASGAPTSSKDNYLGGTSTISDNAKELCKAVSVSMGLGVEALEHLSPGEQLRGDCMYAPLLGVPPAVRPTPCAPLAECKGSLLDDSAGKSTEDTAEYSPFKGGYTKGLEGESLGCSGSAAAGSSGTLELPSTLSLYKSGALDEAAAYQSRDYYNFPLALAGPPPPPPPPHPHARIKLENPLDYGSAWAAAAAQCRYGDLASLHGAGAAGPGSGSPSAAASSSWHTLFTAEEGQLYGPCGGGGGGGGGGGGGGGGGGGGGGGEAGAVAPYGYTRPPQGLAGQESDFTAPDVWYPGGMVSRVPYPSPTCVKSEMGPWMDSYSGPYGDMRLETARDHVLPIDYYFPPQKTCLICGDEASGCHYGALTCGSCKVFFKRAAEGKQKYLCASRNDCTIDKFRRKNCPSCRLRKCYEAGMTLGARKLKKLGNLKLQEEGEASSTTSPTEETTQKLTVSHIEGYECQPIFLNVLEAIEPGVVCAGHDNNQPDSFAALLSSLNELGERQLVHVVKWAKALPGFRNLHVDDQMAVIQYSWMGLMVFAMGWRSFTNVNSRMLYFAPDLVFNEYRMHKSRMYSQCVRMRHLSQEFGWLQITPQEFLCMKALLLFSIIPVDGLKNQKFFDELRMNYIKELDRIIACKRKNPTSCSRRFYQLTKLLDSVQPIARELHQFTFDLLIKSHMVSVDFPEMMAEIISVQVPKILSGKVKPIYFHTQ
Chain of chimpanzee Androgen Receptor (AR), AR (gene 747460) (O97775 whole entry, looked up): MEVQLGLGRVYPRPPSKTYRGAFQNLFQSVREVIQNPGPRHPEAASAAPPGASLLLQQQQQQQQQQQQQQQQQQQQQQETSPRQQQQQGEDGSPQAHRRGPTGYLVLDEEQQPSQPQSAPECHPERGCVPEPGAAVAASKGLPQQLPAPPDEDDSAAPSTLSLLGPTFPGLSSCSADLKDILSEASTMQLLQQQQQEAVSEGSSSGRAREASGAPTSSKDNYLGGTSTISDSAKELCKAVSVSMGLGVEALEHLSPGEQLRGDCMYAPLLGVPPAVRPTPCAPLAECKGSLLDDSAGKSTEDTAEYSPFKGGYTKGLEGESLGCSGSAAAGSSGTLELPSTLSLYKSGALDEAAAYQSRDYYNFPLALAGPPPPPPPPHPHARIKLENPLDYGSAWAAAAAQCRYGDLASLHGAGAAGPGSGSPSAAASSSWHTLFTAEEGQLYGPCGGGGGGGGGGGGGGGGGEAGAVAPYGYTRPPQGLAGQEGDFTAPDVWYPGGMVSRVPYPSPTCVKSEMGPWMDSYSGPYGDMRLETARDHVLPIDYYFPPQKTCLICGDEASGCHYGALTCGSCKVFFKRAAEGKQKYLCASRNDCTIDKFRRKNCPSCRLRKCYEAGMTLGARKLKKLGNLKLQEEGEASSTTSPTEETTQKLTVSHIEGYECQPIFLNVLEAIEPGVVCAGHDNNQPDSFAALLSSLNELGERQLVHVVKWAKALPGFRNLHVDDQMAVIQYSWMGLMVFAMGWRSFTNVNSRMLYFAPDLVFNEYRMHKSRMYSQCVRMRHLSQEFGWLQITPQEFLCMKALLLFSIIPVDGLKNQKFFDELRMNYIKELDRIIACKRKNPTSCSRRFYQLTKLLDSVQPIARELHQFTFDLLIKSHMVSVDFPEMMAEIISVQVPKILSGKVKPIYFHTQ
Chain of Estrogen receptor (Homo sapiens) + Estrogen receptor beta (Homo sapiens) (P03372 whole entry, looked up): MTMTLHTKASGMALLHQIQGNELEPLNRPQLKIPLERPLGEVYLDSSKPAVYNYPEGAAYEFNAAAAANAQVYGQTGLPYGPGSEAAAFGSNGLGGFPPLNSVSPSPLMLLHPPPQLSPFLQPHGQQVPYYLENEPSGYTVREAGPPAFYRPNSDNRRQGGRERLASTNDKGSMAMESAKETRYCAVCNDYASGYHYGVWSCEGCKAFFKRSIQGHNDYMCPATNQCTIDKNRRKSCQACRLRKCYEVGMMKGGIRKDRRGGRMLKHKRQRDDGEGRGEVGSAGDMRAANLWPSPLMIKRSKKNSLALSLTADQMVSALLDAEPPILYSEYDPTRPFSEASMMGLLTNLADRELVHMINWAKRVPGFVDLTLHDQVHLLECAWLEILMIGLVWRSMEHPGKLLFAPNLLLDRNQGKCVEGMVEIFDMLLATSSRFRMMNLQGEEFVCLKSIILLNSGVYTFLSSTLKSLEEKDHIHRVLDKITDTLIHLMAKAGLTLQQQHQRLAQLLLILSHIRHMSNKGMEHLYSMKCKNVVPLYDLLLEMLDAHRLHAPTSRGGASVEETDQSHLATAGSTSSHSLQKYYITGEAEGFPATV
Chain of Estrogen receptor (Homo sapiens) + Estrogen receptor beta (Homo sapiens) (Q92731 whole entry, looked up): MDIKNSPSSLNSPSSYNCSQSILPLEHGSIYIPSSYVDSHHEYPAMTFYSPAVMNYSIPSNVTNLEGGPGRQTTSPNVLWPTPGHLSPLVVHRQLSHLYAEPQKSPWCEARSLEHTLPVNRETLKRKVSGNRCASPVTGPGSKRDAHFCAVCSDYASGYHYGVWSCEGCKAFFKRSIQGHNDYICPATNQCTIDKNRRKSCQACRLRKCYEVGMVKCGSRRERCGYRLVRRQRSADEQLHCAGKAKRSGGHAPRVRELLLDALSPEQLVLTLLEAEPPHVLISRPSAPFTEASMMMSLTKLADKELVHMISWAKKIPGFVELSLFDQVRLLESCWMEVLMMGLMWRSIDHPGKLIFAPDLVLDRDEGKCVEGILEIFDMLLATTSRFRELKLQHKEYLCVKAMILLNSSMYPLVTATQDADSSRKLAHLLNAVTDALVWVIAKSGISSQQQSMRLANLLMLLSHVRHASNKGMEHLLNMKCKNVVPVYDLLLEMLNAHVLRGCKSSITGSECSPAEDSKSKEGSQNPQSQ
Chain of Estrogen receptor (Homo sapiens) (P03372 whole entry, looked up, the tested form may be a part): as the sequence (P03372 whole entry, looked up) above
Chain of Retinoic acid receptor alpha (Homo sapiens) (P10276 whole entry, looked up): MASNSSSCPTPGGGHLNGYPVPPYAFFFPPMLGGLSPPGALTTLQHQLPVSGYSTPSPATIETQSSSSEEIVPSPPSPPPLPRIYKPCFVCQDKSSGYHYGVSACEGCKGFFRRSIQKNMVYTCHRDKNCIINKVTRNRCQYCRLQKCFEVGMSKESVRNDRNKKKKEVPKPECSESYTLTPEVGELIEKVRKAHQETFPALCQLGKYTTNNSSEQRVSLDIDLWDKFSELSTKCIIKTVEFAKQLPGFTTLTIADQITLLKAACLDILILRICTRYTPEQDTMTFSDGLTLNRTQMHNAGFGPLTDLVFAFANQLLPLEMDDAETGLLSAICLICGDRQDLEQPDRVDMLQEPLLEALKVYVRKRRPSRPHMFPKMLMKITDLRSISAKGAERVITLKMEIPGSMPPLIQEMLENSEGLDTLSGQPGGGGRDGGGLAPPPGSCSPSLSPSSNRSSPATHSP
Chain of Estrogen receptor beta (Homo sapiens) (Q92731 whole entry, looked up, the tested form may be a part): as the sequence (Q92731 whole entry, looked up) above
Chain of Bile acid receptor (Homo sapiens) (Q96RI1 whole entry, looked up): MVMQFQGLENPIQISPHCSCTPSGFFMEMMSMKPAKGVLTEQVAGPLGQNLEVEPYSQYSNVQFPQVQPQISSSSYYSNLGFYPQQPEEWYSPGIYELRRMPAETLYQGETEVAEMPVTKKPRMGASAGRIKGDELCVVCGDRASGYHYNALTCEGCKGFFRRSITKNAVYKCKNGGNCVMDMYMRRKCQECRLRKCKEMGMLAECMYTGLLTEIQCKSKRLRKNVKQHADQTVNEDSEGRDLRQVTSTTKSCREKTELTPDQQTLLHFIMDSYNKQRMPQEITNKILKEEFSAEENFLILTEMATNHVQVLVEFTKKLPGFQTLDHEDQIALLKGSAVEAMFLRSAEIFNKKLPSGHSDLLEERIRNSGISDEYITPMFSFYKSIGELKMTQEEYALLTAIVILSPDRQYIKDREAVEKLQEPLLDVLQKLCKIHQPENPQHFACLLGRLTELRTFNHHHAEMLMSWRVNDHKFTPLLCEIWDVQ

CC(C)(C)C(O)C(Oc1ccc(Cl)cc1)n1cncn1 (stereo not given)
active: [1] 39.8 µM | [3] 19.6 µM and 25 µM and 20.5 µM | [4] 67.3 µM
inactive: [2] | [5] | [6]

ClC1C(Cl)C(Cl)C(Cl)C(Cl)C1Cl (stereo not given)
inactive: [1] | [4]
active: [4] 50 µM

CNC(=O)CSP(=S)(OC)OC
inactive: [1] | [7] | [8] | [9] | [4]

O=C(O)C(F)(F)C(F)(F)C(F)(F)C(F)(F)C(F)(F)C(F)(F)C(F)(F)F
inactive: [1] | [4] | [6]

[2H]C1([2H])[n+]2ccccc2-c2cccc[n+]2C1([2H])[2H]
inactive: [10]

COP(=O)(OC)OC=C(Cl)Cl
inactive: [11] | [7] | [8] | [12] | [4]

CC(C)N(C(=O)COc1nnc(C(F)(F)F)s1)c1ccc(F)cc1
inactive: [7] | [8] | [4]

CCC(C)(C)C(=O)OC1=C(c2ccc(Cl)cc2Cl)C(=O)OC12CCCCC2
inactive: [7] | [13] | [12] | [15]
active: [14] 82.4 µM

COC(=O)c1ccccc1S(=O)(=O)NC(=O)Nc1nc(C)nc(OC)n1
inactive: [13] | [5]

COC(=O)c1ccccc1S(=O)(=O)NC(=O)N(C)c1nc(C)nc(OC)n1
inactive: [16] | [11] | [9] | [5]

Cc1[nH]c(=O)n(C(C)(C)C)c(=O)c1Cl
inactive: [7] | [8] | [14] | [15]

CC1(c2ccc(Oc3ccccc3)cc2)OC(=O)N(Nc2ccccc2)C1=O (stereo not given)
active: [13] 10 µM
inactive: [7] | [8] | [12] | [4] | [5]

C#CCN1C(=O)COc2cc(F)c(N3C(=O)C4=C(CCCC4)C3=O)cc21
inactive: [7] | [8] | [14] | [15]

O=C(NC(=O)c1c(F)cccc1F)Nc1ccc(OC(F)(F)C(F)OC(F)(F)F)c(Cl)c1 (stereo not given)
inactive: [11] | [7] | [8] | [12] | [4]

CCc1ccc(C(=O)NN(C(=O)c2cc(C)cc(C)c2)C(C)(C)C)cc1
inactive: [7] | [13] | [8] | [4]
